# From PubChem BioAssay (Tox21)
# A number with no mark means an inactive call. Records with an inconclusive call do not appear. Entries that show only a call come without a potency. The source made the active and inactive calls. Calls follow the shape of the dose curve; as a rule, active = well fitted curve in the direction sought with a large enough effect in the repeat runs; inconclusive = weak or mixed curves; inactive = no such curve, though single readings can be large; an effect the other way counts as inactive or inconclusive.
# Legend:
# [1] = Human pregnane X receptor (PXR) small molecule agonists, qHTS cell viability counter screen (AID 1346977); also: nearly all actives have a fitted effect of over 50% in size; also: potency is read from the fitted curve at half-maximal effect
# Method in brief: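 Viability counter screen: CellTiter-Fluor signal in PXR-Luc HepG2 cells, 24hr compound exposure, 37C, 5% CO2.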
# [2] = Caspase-3/7 induction in HepG2 cells by small molecules, qHTS assay (AID 1346978); also: nearly all actives have a fitted effect of over 15% in size
# Method in brief: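 Wild-type HepG2 cells (2,000/well) were settled 5 h at 37 C, 5% CO2, then exposed to compounds in DMSO for 17 h. Caspase-3/7 activity was read by luminescence 30 min after adding Caspase-Glo 3/7 reagent at room temperature.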
# [3] = Caspase-3/7 induction in CHO-K1 cells by small molecules, qHTS cell viability counter screen (AID 1346979); also: nearly all actives have a fitted effect of over 35% in size; also: potency is read from the fitted curve at half-maximal effect
# Method in brief: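 Viability readout by fluorescence (CellTiter-Fluor) on wild-type CHO-K1 cells exposed for 16hr at 37C and 5% CO2 to compounds delivered in DMSO; reagent incubated 1hr before reading.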
# [4] = Caspase-3/7 induction in HepG2 cells by small molecules, qHTS cell viability counter screen (AID 1346981); also: series mostly up to about 92 µM; nearly all actives have a fitted effect of over 30% in size
# Method in brief: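 Counter screen for cytotoxicity: HepG2 exposed 16 hr to compounds, then CellTiter-Fluor viability signal (fluorescence, 1 hr reagent incubation).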
# [5] = target: Nuclear receptor subfamily 1 group I member 2 (Homo sapiens) (UniProt O75469); experiment: Human pregnane X receptor (PXR) small molecule agonists, qHTS assay (AID 1346982); also: nearly all actives have a fitted effect of over 35% in size; also: potency is read from the fitted curve at half-maximal effect
# Method in brief: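 Luminescence (ONE-Glo, 30 min RT) after 24 hr compound exposure of PXR-Luc HepG2 cells; cells rested 5 hr post-plating in 5% charcoal-stripped FBS medium.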
# [6] = target: Cytochrome P450 2C9 (Homo sapiens) (UniProt P11712); experiment: Cytochrome P450 Family 2 Subfamily C Member 9 (CYP2C9) small molecule antagonists: luciferase reporter qHTS assay (AID 1671198); also: nearly all actives have a fitted effect of over 50% in size; also: potency is read from the fitted curve at half-maximal effect
# Method in brief: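 CYP2C9 activity was measured with a P450-Glo proluciferin substrate. Enzyme–substrate mix was held with compound for 10 min at room temperature, then NADPH regeneration solution was added for 1 h at 37C. Luciferin product was read as luminescence.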
# [7] = target: Cytochrome P450 1A2 (Homo sapiens) (UniProt P05177); experiment: Cytochrome P450 Family 1 Subfamily A Member 2 (CYP1A2) small molecule antagonists: luciferase reporter qHTS assay (AID 1671199); also: nearly all actives have a fitted effect of over 50% in size; also: potency is read from the fitted curve at half-maximal effect
# Method in brief: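 Signal from luciferin formed by CYP1A2 from a proluciferin substrate is read as luminescence, expressed in relative luminescence units. Compounds sit with enzyme 10 min, NADPH-driven reaction runs 1 h, all at room temperature.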
# [8] = target: Voltage-gated inwardly rectifying potassium channel KCNH2 (Homo sapiens) (UniProt Q12809); experiment: Human Ether-a-go-go-Related Gene (hERG) channel small molecule antagonists: fluorescence cell-based qHTS assay (AID 1671200); also: nearly all actives have a fitted effect of over 50% in size; also: potency is read from the fitted curve at half-maximal effect
# Method in brief: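 Thallium served as the potassium surrogate; its influx into dye-loaded U2OS cells carrying the channel was measured by fluorescence over 2 min.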
# [9] = target: Cytochrome P450 3A4 (Homo sapiens) (UniProt P08684); experiment: Cytochrome P450 Family 3 Subfamily A Member 4 (CYP3A4) small molecule antagonists: luciferase reporter qHTS assay (AID 1671201); also: nearly all actives have a fitted effect of over 50% in size; also: potency is read from the fitted curve at half-maximal effect
# Method in brief: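 Relative luminescence units after 20 min with luciferin detection reagent served as read-out. Beforehand, CYP3A4 turned over a proluciferin substrate for 1 h at room temperature with NADPH regeneration, following 10 min compound preincubation.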
# [10] = Caspase-3/7 induction in CHO-K1 cells by small molecules, qHTS assay (AID 1346980); also: nearly all actives have a fitted effect of over 15% in size
# Method in brief: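 Wild-type cells were seeded at 1,500 per well and settled 5 hr at 37 C, 5% CO2, then exposed to DMSO-dissolved compounds for 17 hr. Caspase-Glo 3/7 reagent was added, and luminescence was read after 30min at room temperature.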
# [11] = target: Nuclear receptor subfamily 1 group I member 2 (Homo sapiens) (UniProt O75469); experiment: CYP3A4 induction through human pregnane X receptor (PXR) by small molecules, qHTS assay (AID 1346984); also: nearly all actives have a fitted effect of over 40% in size
# Method in brief: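 DPX-2 reporter cells; 24h cpd, 37C; Luciferin-IPA 3uM final x3h; One-Glo 30 min RT; lumi read.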
# [12] = target: Nuclear receptor subfamily 1 group I member 2 (Homo sapiens) (UniProt O75469); experiment: Human pregnane X receptor (PXR) activation by small molecules, qHTS assay (AID 1346985); also: nearly all actives have a fitted effect of over 40% in size
# Method in brief: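 DPX-2 cells (HepG2 co-transfected with a PXR response element and a CYP3A4-promoter luciferase construct) were seeded at 2,000 per well, rested 5 hr at 37C, then exposed to DMSO-dissolved compounds for 24 hr. Activation was read as luciferase luminescence.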
# [13] = target: Cytochrome P450 2D6 (Homo sapiens) (UniProt P10635); experiment: Cytochrome P450 Family 2 Subfamily D Member 6 (CYP2D6) small molecule antagonists: luciferase reporter qHTS assay (AID 1671196); also: nearly all actives have a fitted effect of over 50% in size; also: potency is read from the fitted curve at half-maximal effect
# Method in brief: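 Inhibition of CYP2D6 was gauged by loss of luminescence, since light produced tracks the luciferin generated from a proluciferin substrate. A 10 min room-temperature preincubation preceded 1 h NADPH-supported turnover.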
# [14] = target: Cytochrome P450 2C19 (Homo sapiens) (UniProt P33261); experiment: Cytochrome P450 Family 2 Subfamily C Member 19 (CYP2C19) small molecule antagonists: luciferase reporter qHTS assay (AID 1671197); also: nearly all actives have a fitted effect of over 65% in size; also: potency is read from the fitted curve at half-maximal effect
# Method in brief: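 Enzyme-substrate mix with proluciferin substrate (P450-Glo CYP2C19 system) preincubated with compounds 10 min at room temperature; NADPH regeneration solution added, 37C for 1 h; detection reagent stops reaction, luminescence read after 20 min. Ketoconazole positive control.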
# Cytochrome P450 2D6 (Homo sapiens), sequence (P10635 whole entry, looked up): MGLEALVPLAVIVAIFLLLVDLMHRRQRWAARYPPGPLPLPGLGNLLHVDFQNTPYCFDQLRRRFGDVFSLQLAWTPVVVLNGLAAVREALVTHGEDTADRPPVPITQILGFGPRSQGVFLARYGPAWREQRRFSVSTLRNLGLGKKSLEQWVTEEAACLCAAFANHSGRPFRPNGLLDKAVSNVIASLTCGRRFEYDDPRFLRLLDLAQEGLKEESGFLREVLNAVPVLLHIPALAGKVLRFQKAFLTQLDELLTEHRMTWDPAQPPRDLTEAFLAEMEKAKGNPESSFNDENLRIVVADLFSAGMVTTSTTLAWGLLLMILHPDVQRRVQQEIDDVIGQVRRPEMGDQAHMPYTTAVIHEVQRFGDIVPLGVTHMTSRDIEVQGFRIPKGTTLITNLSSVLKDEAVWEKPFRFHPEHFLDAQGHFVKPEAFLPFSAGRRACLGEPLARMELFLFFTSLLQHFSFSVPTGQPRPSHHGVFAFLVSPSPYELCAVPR
# Cytochrome P450 2C9 (Homo sapiens), sequence (P11712 whole entry, looked up): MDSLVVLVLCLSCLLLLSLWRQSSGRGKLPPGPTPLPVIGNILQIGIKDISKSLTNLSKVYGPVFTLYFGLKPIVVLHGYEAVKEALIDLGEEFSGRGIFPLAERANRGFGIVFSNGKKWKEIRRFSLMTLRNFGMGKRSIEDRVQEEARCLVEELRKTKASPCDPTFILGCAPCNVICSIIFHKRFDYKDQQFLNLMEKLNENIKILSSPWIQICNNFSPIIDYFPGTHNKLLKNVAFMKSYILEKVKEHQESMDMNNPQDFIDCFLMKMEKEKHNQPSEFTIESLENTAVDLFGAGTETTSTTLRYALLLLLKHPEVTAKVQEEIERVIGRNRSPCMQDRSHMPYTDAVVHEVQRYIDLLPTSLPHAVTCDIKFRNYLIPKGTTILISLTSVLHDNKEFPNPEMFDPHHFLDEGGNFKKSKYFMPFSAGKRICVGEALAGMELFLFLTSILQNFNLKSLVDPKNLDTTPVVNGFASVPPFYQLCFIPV
# Nuclear receptor subfamily 1 group I member 2 (Homo sapiens), sequence (O75469 whole entry, looked up): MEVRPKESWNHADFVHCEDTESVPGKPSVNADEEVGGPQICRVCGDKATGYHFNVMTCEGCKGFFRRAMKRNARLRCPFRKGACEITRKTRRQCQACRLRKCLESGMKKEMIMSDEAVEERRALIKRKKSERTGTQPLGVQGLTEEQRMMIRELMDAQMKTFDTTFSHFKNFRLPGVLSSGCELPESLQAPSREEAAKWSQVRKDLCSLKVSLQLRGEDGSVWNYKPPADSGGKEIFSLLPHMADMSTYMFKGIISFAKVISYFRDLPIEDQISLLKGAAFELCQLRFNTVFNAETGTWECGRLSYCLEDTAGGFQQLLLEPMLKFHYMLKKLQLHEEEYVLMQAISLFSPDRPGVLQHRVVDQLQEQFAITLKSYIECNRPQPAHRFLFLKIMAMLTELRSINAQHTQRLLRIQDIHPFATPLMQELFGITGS
# Cytochrome P450 2C19 (Homo sapiens), sequence (P33261 whole entry, looked up): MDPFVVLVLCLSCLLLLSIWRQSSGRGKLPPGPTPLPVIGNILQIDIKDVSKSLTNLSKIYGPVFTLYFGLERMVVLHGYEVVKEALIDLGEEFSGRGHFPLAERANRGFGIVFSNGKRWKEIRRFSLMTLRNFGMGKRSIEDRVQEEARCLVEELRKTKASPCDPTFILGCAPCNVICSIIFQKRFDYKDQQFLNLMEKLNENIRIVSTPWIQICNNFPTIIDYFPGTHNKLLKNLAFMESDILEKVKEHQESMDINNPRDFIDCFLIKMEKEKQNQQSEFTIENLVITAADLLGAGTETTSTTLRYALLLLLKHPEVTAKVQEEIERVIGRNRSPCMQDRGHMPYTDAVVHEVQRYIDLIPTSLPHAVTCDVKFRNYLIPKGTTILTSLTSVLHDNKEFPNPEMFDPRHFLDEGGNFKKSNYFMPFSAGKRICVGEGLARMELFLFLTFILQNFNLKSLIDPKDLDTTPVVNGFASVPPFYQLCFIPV
# Cytochrome P450 1A2 (Homo sapiens), sequence (P05177 whole entry, looked up): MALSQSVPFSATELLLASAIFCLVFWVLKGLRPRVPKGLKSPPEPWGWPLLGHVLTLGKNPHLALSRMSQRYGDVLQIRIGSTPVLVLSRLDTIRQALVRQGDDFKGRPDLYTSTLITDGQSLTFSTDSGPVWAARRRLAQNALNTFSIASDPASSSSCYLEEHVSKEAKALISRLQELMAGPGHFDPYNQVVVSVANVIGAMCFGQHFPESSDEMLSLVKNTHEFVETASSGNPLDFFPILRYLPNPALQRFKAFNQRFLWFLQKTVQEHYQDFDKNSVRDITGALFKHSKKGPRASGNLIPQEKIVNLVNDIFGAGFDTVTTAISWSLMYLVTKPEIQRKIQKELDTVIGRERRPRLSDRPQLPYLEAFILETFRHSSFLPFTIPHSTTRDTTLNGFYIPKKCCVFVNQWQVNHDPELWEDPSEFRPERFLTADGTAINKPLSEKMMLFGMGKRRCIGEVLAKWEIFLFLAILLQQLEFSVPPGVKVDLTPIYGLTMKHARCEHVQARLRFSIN
# Cytochrome P450 3A4 (Homo sapiens), sequence (P08684 whole entry, looked up): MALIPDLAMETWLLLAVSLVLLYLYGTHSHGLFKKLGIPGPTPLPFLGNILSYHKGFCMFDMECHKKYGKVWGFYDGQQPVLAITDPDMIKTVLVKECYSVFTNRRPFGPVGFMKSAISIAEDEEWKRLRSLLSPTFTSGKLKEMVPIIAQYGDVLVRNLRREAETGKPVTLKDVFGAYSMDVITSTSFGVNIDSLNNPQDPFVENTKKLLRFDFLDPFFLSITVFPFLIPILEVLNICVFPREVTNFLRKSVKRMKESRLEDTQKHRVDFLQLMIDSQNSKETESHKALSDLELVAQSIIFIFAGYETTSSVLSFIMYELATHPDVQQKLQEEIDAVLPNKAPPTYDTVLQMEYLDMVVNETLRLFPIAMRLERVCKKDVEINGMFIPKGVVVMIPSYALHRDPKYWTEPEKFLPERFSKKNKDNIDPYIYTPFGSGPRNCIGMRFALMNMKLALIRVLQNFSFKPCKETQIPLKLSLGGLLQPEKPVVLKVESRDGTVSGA
# Voltage-gated inwardly rectifying potassium channel KCNH2 (Homo sapiens), sequence (Q12809 whole entry, looked up): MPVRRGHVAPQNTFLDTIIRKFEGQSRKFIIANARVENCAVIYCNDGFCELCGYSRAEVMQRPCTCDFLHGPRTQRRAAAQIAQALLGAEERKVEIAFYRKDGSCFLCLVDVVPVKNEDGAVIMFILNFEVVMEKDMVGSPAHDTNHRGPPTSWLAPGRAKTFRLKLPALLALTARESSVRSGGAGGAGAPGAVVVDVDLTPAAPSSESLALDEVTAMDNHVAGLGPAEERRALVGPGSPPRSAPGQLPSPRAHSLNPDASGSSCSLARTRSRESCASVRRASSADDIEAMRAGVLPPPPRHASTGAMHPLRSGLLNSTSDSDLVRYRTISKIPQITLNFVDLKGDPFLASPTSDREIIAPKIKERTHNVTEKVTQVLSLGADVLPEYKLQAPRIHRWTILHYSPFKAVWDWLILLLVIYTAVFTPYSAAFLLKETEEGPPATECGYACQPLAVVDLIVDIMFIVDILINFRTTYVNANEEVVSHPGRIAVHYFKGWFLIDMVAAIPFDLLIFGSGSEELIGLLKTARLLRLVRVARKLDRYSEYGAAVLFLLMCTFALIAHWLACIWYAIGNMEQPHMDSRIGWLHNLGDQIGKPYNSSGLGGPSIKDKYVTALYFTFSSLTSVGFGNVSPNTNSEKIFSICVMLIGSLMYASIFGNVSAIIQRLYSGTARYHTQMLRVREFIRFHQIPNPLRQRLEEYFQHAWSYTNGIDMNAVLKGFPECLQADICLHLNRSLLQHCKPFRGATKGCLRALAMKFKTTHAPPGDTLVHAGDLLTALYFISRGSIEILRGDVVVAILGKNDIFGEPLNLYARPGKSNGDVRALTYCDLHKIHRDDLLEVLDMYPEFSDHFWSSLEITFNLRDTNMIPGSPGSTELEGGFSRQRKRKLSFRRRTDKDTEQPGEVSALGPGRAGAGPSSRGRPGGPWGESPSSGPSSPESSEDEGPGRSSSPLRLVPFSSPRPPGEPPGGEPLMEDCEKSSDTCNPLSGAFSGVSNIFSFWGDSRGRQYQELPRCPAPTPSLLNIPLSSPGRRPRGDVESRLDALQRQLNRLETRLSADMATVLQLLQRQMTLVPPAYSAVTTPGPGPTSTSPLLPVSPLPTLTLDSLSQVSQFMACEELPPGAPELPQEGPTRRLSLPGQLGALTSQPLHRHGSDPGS
SMILES,Potency [1],outcome [2],Potency [3],outcome [4],Potency [5],Potency [6],Potency [7],Potency [8],Potency [9],outcome [10],Potency [11],Potency [12],Potency [13],Potency [14]
COC(=O)CCCC(=O)O,inactive,inactive,inactive,inactive,inactive,inactive,inactive,inactive,inactive,,,,,
COc1cc(C(=O)N2CCOCC2)cc(OC)c1OC,inactive,inactive,,inactive,inactive,inactive,inactive,inactive,inactive,inactive,inactive,inactive,inactive,inactive
OCc1ccccn1,inactive,inactive,,inactive,inactive,inactive,inactive,inactive,inactive,inactive,inactive,inactive,,inactive
CCCCCCCCN(C)CCCCCCCC,inactive,inactive,inactive,inactive,inactive,,inactive,1.57 µM (active),inactive,,,,64 µM (active),inactive
CC(C)CCCC(C)CCCC(C)CCCCC(C)CCCC(C)CCCC(C)C (configuration not stated),inactive,inactive,,inactive,inactive,inactive,inactive,inactive,inactive,,,inactive,inactive,inactive
Fc1ccccc1-c1ccccc1,inactive,inactive,inactive,inactive,inactive,inactive,40.8 µM (active),inactive,inactive,inactive,,,,inactive
CCCCCCCCCCCCCCCCCCOCC(O)CO (configuration not stated),inactive,inactive,,inactive,inactive,inactive,,inactive,inactive,,inactive,inactive,inactive,inactive
N#CC1(O)CCCCC1,17.4 µM (active),inactive,27.5 µM (active),,17.4 µM (active),,,inactive,inactive,,,,,40.2 µM (active)
OC/C=C/c1ccccc1,inactive,inactive,inactive,inactive,inactive,52.6 µM (active),,inactive,inactive,,inactive,inactive,59 µM (active),74.3 µM (active)
C=C(C)[C@@H]1CCC2=CC(=O)C[C@@H](C)[C@]2(C)C1,inactive,inactive,inactive,inactive,,39.9 µM (active),inactive,inactive,inactive,,,,inactive,
CSc1nc(NC2CC2)nc(NC(C)(C)C)n1,inactive,inactive,inactive,,21.7 µM (active),35.6 µM (active),2.52 µM (active),,39.9 µM (active),inactive,,,,
Cc1nc(-c2ccc(OCC(C)C)c(C#N)c2)sc1C(=O)O,inactive,inactive,inactive,inactive,0.106 µM (active),17.4 µM (active),inactive,inactive,inactive,inactive,,,inactive,
O=S(=O)(O)c1ccccc1O,inactive,inactive,inactive,inactive,inactive,inactive,inactive,inactive,inactive,inactive,,,25.2 µM (active),
Cn1cnc2c(=O)[nH]c(N)nc21,inactive,inactive,inactive,inactive,inactive,inactive,28.3 µM (active),inactive,inactive,inactive,,,inactive,
CC(C)(C)CC(C)(C)N,inactive,inactive,inactive,inactive,inactive,inactive,30.8 µM (active),inactive,inactive,inactive,,,inactive,
O=C(O)C(O)[C@H](O)[C@@H](O)[C@H](O)[C@H](O)CO (some centres not stated),inactive,inactive,inactive,inactive,inactive,,40.4 µM (active),inactive,inactive,inactive,,,,40.4 µM (active)
O=C(CCOCCOCCOCCOCCC(=O)Nc1c(I)cc(I)c(C(=O)O)c1I)Nc1c(I)cc(I)c(C(=O)O)c1I,inactive,inactive,inactive,inactive,inactive,inactive,inactive,inactive,inactive,inactive,,,,
